Beta2AR agonist: agonists of human beta-2 adrenergic receptor inducing internalization. Am2.2-beta2AR cells, FAP receptor internalization, flow cytometry. 340,000 compounds, 0.43% hits. P07550. AID 504454. response, % (no concentration beside the values);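 active = response above a set limit, near 3 SD of response in nonfluorescent compounds, cut at about 42% in these data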
MEKK2mut PB1 HTS: signal of MEK5 binding to mutant human MEKK2 PB1 domain; AID 1530; bead flow cytometry, Alexa488-MEK5 binding to MEKK2 mutant; percent response, % at 10 µM; 290,000 compounds, 0.35% hits; in the data active = percent response above about 24%, passing the limit was not always enough
GRK2 inh: human GRK2 inhibition via aptamer displacement | bead flow cytometry, FAM-aptamer displacement from GRK2 | inhibition of aptamer binding, % at 10 µM | 330,000 compounds, 0.59% hits | AID 488847;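 active = inhibition of aptamer binding above 40%, roughly 3 SD of noise, on plates passing a quality check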;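 also: median bead fluorescence of bound FAM aptamer so fluorescent compounds give negative values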
MEKK2 WT-MEK5: raises or lowers MEK5 binding to wildtype human MEKK2 PB1 domain; Q9Y2U5; bead flow cytometry, Alexa488-MEK5 binding to MEKK2 WT; actives lie on both sides; binding response (% of control), % at 10 µM; 290,000 compounds, 1.1% hits; AID 1531; in the data active = binding response below about 67% or above about 130%
MEKK3 PB1 HTS: modulators (inhibitors or enhancers) of MEK5 binding to human MEKK3 PB1 domain; bead-based flow cytometry, Alexa488-MEK5 binding to MEKK3; actives lie on both sides; 0 = blocked by unlabeled MEK5, 100 = vehicle; AID 1529; Q99759; binding response (% of control), % at 10 µM; 290,000 compounds, 1.4% hits;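 active = binding response more than 3 SD above or below the average of its plate-row segment, actives on both sides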;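 also: Alexa488 bead fluorescence after subtracting the streptavidin-only scavenger bead signal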
MEKK2wt confirm: raises or lowers MEK5 binding to wildtype human MEKK2, retest; bead flow cytometry, Alexa488-MEK5 binding to MEKK2 WT; actives lie on both sides; 5,900 compounds, 2.4% hits; AID 1892; binding response (% of control), % at 10 µM; shares compounds with MEKK3 PB1 HTS; in the data active = binding response below about 16% or above about 210%; inactive = in between
MEKK2mut confirm: signal of MEK5 binding to mutant human MEKK2, retest | 5,900 compounds, 2% hits | percent response, % at 10 µM | bead flow cytometry, Alexa488-MEK5 binding to MEKK2 mutant | shares compounds with MEKK3 PB1 HTS; in the data active = percent response mostly above about 71%, no sharp cut-off; inactive = mostly below about 38%;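 also: higher means compound restores mutant binding toward wildtype level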
MEKK3-MEK5 inh: confirmation of inhibitors of MEK5 binding to human MEKK3. shares compounds with MEKK3 PB1 HTS. bead flow cytometry, Alexa488-MEK5 binding to MEKK3; hits give low values. binding response (% of control), % at 10 µM. 5,900 compounds, 1.8% hits;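 active = binding response below 72% of control, or above a set upper limit, though filed actives all read lower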;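 also: 100% = DMSO only wells and 0% = binding blocked by excess unlabeled MEK5; lower values mean stronger disruption of MEK5 binding to MEKK3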
Starred values were filed as active, the others as inactive; . = not tested or not shown; [ ] = another dose, or the depositor's remark. This is a sample that favours compounds with a hit; in the whole collection about 2.9% have one here.

SMILES | Beta2AR agonist | MEKK2mut PB1 HTS | GRK2 inh | MEKK2 WT-MEK5 | MEKK3 PB1 HTS | MEKK2wt confirm | MEKK2mut confirm | MEKK3-MEK5 inh
CC(C)CNCC(=O)N1c2ccccc2Sc2ccccc21 | 14.6 | -42.0 | 4.0 | 1.0*[inhibitor] | 2.0*[inhibitor] | 71.0 | -9.0 | 91.0
O=[N+]([O-])c1cccc(S(=O)(=O)N2CCCC2)c1 | 16.6 | 90.0* | 0.0 | . | 15.0*[inhibitor] | 95.0 | -2.0 | 95.0
Cn1c(Sc2nc3ccccc3n2C)nc2ccccc21 | -18.6 | -1.0 | 0.0 | 104.0 | 102.0 | . | . | .
C=C(C)Cn1c(SCC#N)nc2ccccc2c1=O | 3.6 | -10.0 | 2.0 | 92.0 | 82.0*[inhibitor] | 101.0 | -1.0 | 104.0
CCOc1ccc(C(=O)Nc2ccccc2CC)cc1[N+](=O)[O-] | -4.2 | -2.0 | 2.0 | 87.0 | 50.0*[inhibitor] | 94.0 | -26.0 | 89.0
COc1ccc(S(=O)(=O)N2CCC(C(=O)NCCC(=O)NCc3ccccc3OC)CC2)cc1 | -0.9 | -1.0 | 2.0 | 97.0 | 96.0 | . | . | .
Cc1ccc2nc(N(CCCN(C)C)C(=O)c3sc4ccccc4c3Cl)sc2c1 | 5.9 | 9.0 | 0.0 | 155.0* | 133.0* | 184.0 | 54.0 | 109.0
O=C(NC(=S)NCC1CCCO1)c1ccc(Cl)cc1Cl (configuration not stated) | -11.8 | 1.0 | 0.0 | 111.0 | 143.0* | 93.0 | -9.0 | 95.0
CC1CCN(C(=O)CSc2nnc(-c3ccccc3F)o2)CC1 | -8.2 | -1.0 | 0.0 | 104.0 | 104.0 | . | . | .
COC(=O)c1ccccc1NC(=O)C1CC(=O)N(c2ccc(F)cc2)C1 (configuration not stated) | -3.6 | -6.0 | 2.0 | 98.0 | 99.0 | . | . | .
COc1cccc(NC(=O)CN(c2cccc(C(F)(F)F)c2)S(C)(=O)=O)c1 | 4.7 | -4.0 | 0.0 | 81.0 | 80.0*[inhibitor] | 101.0 | 2.0 | 100.0
COCCNC(=O)CNC(=O)c1nn(-c2ccc(OC)c(Cl)c2)c(=O)c2ccccc12 | 3.8 | 10.0 | 0.0 | 135.0* | 143.0* | 103.0 | 4.0 | 103.0
CCOc1cc(C)nc(N2CCC(C(=O)NCC3CCCO3)CC2)n1 (configuration not stated) | 1.0 | . | . | . | . | . | . | .
Cc1ccc(CNC(=O)CNC(=O)c2ccc(C(C)(C)C)cc2)n1C | -4.0 | . | 0.0 | . | . | . | . | .
Cc1nn(Cc2cccc(C(=O)Nn3cc([N+](=O)[O-])cn3)c2)c(C)c1[N+](=O)[O-] | -1.2 | 0.0 | 0.0 | 104.0 | 128.0* | 96.0 | -12.0 | 97.0
CSc1ncccc1C(=O)N(C)CC(=O)Nc1cccc(F)c1 | 3.4 | 3.0 | 0.0 | 106.0 | 101.0 | . | . | .
CCNc1nc(Oc2ccc(C(=O)OCC)cc2)nc(N2CCOCC2)n1 | . | 1.0 | 1.0 | 117.0 | 135.0* | 98.0 | -1.0 | 101.0
O=c1[nH]c(SCC2CCCCO2)nc2ccccc12 (configuration not stated) | -6.7 | -4.0 | 1.0 | 93.0 | 73.0*[inhibitor] | 103.0 | 10.0 | 105.0
CC(C)C(C(=O)Nc1ccc(S(N)(=O)=O)cc1)N1C(=O)c2ccccc2C1=O (configuration not stated) | -5.8 | -10.0 | 0.0 | 70.0 | 56.0*[inhibitor] | 96.0 | -4.0 | 101.0
COc1ccc(OCc2nnc(SCC(=O)Nc3nnc(C4CC4)s3)n2C)cc1 | -3.4 | 5.0 | 0.0 | 100.0 | 101.0 | . | . | .
Cc1ccccc1CSc1ccc(S(=O)(=O)N2CCCC2)cn1 | -6.4 | . | 3.0 | . | . | . | . | .
C/C(Cn1nnc2ccccc21)=N/OC(=O)c1c(F)cccc1F | -2.8 | 0.0 | 0.0 | 106.0 | 102.0 | . | . | .
CC(=O)c1cc(C#N)c(N2CCOCC2)nc1C | -11.9 | 1.0 | 2.0 | 107.0 | 104.0 | . | . | .
CCC1(c2ccccc2)NC(=S)N(c2cccc(C)c2C)N1 (configuration not stated) | 0.3 | 1.0 | 0.0 | 105.0 | 129.0* | 101.0 | -10.0 | 99.0
COc1ccc(-c2cc(-c3ccc(F)cc3)nc(N3CCN(C)CC3)n2)cc1 | 24.0 | 39.0 | 2.0 | 201.0* | 122.0 | 205.0 | 78.0* | 117.0

Bioassay records from PubChem.
